HTT aggregate = reduces HttQ103-GFP aggregates in PC12 cells; AID 1688; Potency, µM (titrated, usually from 46.1 µM), without a hit: at the highest dose activity change, negative = inhibition, hits mostly inhibitors; PC12 HttQ103-GFP aggregates, Acumen cytometry, 40 h; 220,000 tested, 1.1% active; active means well fitted curve in the direction sought with a large enough effect; inconclusive means small, poorly fitted or top-dose-only effect, or another doubt; inactive means no such curve, though single readings can be large; an effect the other way counts as inactive or inconclusive; further: potency means the concentration at half of the fitted maximal effect; on the % scale 0 is the no-effect control and ±100 the full control effect; nearly all actives have a fitted effect of over 60% in size
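Inducible Q103 Huntingtin exon 1–GFP PC12 line, 1500 cells/well in phenol red free DMEM with 5% equine and 5% calf serum. Tebufenozide 100 nM induced expression; compounds titrated; aggregates quantified by cytometry.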
ALDH1A1 block = inhibitors of human aldehyde dehydrogenase 1A1; 220,000 tested, 7.3% active; Purified ALDH1A1, NADH fluorescence, propionaldehyde substrate; Potency, µM (series often up to 75.3 µM), for inactives: top-dose activity, negative = inhibition, usual class: inhibitors; P00352;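 further: potency means the concentration at half of the fitted maximal effect; plate controls were no enzyme wells and a reference inhibitor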
Target sequence (P00352 whole entry, looked up): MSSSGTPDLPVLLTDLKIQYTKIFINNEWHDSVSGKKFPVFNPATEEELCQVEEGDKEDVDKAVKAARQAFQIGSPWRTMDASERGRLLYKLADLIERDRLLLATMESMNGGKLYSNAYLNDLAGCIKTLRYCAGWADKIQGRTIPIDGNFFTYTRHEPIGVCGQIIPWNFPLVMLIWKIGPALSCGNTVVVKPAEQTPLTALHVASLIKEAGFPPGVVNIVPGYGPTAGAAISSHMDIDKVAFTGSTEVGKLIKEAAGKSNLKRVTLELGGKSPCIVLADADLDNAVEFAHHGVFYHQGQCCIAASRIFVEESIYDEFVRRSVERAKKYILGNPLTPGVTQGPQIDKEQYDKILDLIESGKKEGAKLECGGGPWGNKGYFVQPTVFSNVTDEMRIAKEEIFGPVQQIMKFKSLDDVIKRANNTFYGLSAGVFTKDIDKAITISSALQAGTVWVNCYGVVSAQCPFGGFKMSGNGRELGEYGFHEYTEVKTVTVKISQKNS
HTT cytoprotect = Huntington cell model cytoprotection by ATP luminescence | PC12 HTT-Q103 induced, cytoprotection, ATP luminescence, 40 h | Potency, µM (series often up to 56.4 µM), for the others: cytoprotection (ATP increase), actives largely listed as activators | 230,000 tested, 0.14% active | AID 1471; active means well fitted curve in the direction sought with a large enough effect; inconclusive means small, poorly fitted or top-dose-only effect, or another doubt; inactive means no such curve, though single readings can be large; an effect the other way counts as inactive or inconclusive; further: potency means the concentration at half of the fitted maximal effect; % of control where 0% means no effect; nearly all actives have a fitted effect of over 45% in size
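ATP quantification (ATPlite) reports survival of PC12 cells in which tebufenozide, 100 nM final, switches on Htt exon 1 with 103 glutamines linked to GFP; compounds are titrated.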
PNC inhibitor = perinucleolar compartment assembly inhibition | 140,000 tested, 3.1% active | activity change (PNC), negative = inhibition, % at 10 µM | AID 2417 | PC3M PTB-GFP, PNC prevalence imaging, 16 h; active compounds read low;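 active means readout at or below -70, meaning at least 70% loss of cells showing the perinucleolar compartment, a nuclear body marking cancer cells; inconclusive means readout between -30 and a set limit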;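 further: plate controls were DMSO wells for no effect and camptothecin positive control wells for full effect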
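PC3M cells stably expressing PTB-GFP, 750–1000 cells/well, treated 16 h at 37 °C with compound (23 nl of library stock), in duplicate. After paraformaldehyde fixation and Hoechst stain, imaged at 20x; PNC prevalence scored by image analysis.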
RGS12 GoLoco inh = blocks human Gai1 binding to RGS12 GoLoco peptide, red readout; 230,000 tested, 0.44% active; Gai1:RGS12 GoLoco peptide FP, rhodamine, 10 min; P63096; Potency, µM (titrated, usually from 61.6 µM), for the others: at the top dose activity, negative = inhibition, hits mostly inhibitors; AID 880; active means well fitted inhibition curve with a large enough effect, not every such curve was filed as active; inactive means no such curve, though single readings can be large or run the other way; further: potency means the concentration at half of the fitted maximal effect; on the % scale 0 is the no-effect control and ±100 the full control effect; nearly all actives have a fitted effect of over 30% in size
HPGD block = HPGD (human) dehydrogenase inhibition | P15428 | purified HPGD, NADH fluorescence kinetic, PGE2 substrate | Potency, µM, without a hit: top-dose activity change, negative = inhibition, most hits filed as inhibitors | 150,000 tested, 4.3% active | AID 894; further: potency means the concentration at half of the fitted maximal effect; on the % scale 0 is the no-effect control and ±100 the full control effect
Target sequence (P15428 whole entry, looked up): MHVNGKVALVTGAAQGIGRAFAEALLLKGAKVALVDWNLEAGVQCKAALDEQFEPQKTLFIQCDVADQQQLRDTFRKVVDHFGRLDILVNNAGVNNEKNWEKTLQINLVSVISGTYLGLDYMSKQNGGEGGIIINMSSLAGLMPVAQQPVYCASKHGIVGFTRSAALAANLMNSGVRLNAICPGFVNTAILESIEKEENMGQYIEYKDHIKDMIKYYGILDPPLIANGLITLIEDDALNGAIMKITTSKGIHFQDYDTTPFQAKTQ
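20 nM HPGD preincubated 15 min at room temperature with compound in 50 mM Tris-HCl pH 8, 0.01% Tween 20. Started with 1 mM NAD+ and 30 uM prostaglandin E2; NADH fluorescence (360/450 nm) read 5 times over 30-s intervals, last minus first.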
Starred values were filed as active, the others as inactive; ? = inconclusive; . = no result given; ! = a repeat was not active; [ ] = dose if it differs, or a comment. Only some compounds are listed: those with a hit (about 11% of all), similar ones and a draw of the others. Unless noted, the call rests on the fitted dose curve; in most records, active means well fitted inhibition curve with a large enough effect (not every such curve was filed as active); inconclusive means small, poorly fitted or top-dose-only effect, or another doubt; inactive means no such curve, though single readings can be large or run the other way.

SMILES	HTT aggregate	ALDH1A1 block	HTT cytoprotect	PNC inhibitor	RGS12 GoLoco inh	HPGD block
CC(C)=CCC12CN3CCN(CC(C3)C1=O)C2	-5%	2%	1%[0.074 µM]	-88*	-3%	-6%
O=S(=O)(O)/C(=C\c1ccccc1)c1ccccc1 (tested in a mixture with another compound)	.	-7%[13.5 µM]	-10%[10 µM]	.	5%[14.2 µM]	-1%
Cc1ccc(NC(=O)CSc2nnc([C@@H](N)Cc3c[nH]c4ccccc34)o2)c(C)c1	-4%	25µM*	-17%	-20	67%	?
O=[N+]([O-])c1ccc(N2CCNCC2)cc1NCc1ccco1	11%	28µM*	.	-6	2%	-19%
O=C1C2CCCN2C(c2ccncc2)N1c1ccc(Cl)c(Cl)c1 (centres undefined)	-12%	20µM*	-8%	?	.	.
Cc1o[nH]c(=O)c1C[C@H](N)C(=O)O	.	-4%	11%	.	1%	4%
CN(C(=O)Cc1ccc(Cl)c(Cl)c1)[C@H](CN1CCCC1)c1ccccc1	.	-1%	-53%	.	1%	-7%
C=CCN1CC[C@@]23CCCC[C@@H]2[C@@H]1Cc1ccc(O)cc13	.	.	11%[1.9 µM]	.	.	.
c1ccc2c(c1)OC[C@@H](C1=NCCN1)O2	.	-8%	5µM*!	.	7%	1%
CC(C)(OOC(C)(C)c1ccccc1)c1ccccc1	.	7%	-8%	.	-3%	-10%
Cc1ccc(C2(c3ccc(C)c(O)c3C)CCN(C)CC2)c(C)c1O	.	-2%[13.5 µM]	0%[10 µM]	.	0%[14.2 µM]	-8%
CC(/C=C(\C)Nc1ccccc1)=Nc1ccccc1	0%	25µM*	-9%	.	-8%	.
O=C(O)C[C@H]1OCC=C2CN3CC[C@@]45C6=CC(=O)C(=O)C([N+](=O)[O-])=C6N[C@H]4[C@H]1[C@H]2C[C@@H]35	.	-6%[13.5 µM]	0%[10 µM]	.	3%[14.2 µM]	-5%
NC(=O)c1ncn([C@@H]2O[C@H](CO)[C@@H](O)[C@H]2O)n1	8%	25µM*!	-65%	-24	4%	-4%
CN1CCN(c2ccc([N+](=O)[O-])cc2Cl)CC1	1%[9.22 µM]	-5%	?	.	16%	.
CC(=O)OC1CC[C@@]2(C)C3CC(=O)[C@]4(C)C(C(C)=O)=CCC4C3CC[C@H]2C1 (some centres undefined)	.	20%	.	.	6%	-7%
Cn1cccc1/C=C1\C(=O)NC(=O)N(CCC2=CCCCC2)C1=O	9%	?	1%[10 µM]	?	44%	-13%
O=C1NC(=S)NC(=O)C1C/C=C/c1ccccc1	17%[9.22 µM]	28µM*	-23%	-1	1%	10µM*
O=C1c2ccccc2C(=O)c2ccccc21	21%	1%	-10%	.	-1%	-5%
C=CCn1c(O)c(N=Nc2c(C)n(C)n(-c3ccccc3)c2=O)c(=O)[nH]c1=S	-6%	?	.	-7	95%	-23%
O=C(CNC(=O)c1cccs1)NCC(=O)OCC(=O)c1ccc([N+](=O)[O-])cc1	3%	2.2µM*	-13%	.	3%	.
O=C(c1cc2c(s1)-c1ccccc1OC2)N1CCC2(CC1)OCCO2	-9%	?	-13%[10 µM]	-28	0%	?
c1ccc2c(c1)CCNC2	.	4%	?	.	11%	-6%
CC1CC(OP(O)(=S)c2ccc(N(C)C)cc2NC(=O)c2cccs2)CC(C)(C)C1 (centres undefined)	?	4µM*	-23%	.	-7%	.
CC(=O)[O][Hg][c]1ccccc1	1.6µM*	0.63µM*	-360%	.	1.6µM*!	0.25µM*
SMILES	HTT aggregate	ALDH1A1 block	HTT cytoprotect	PNC inhibitor	RGS12 GoLoco inh	HPGD block
CC(C)N1C(=O)/C(=C/C=C/c2ccco2)C(=O)N(Cc2ccco2)C1=O	?	22µM*	-41%	?	174%	32µM*
Oc1ccc(Cl)cc1Cc1cc(Cl)ccc1O	?	12%	-28%	-1	7%	14µM*!
O=C(c1cc2c(s1)CCCC2)N1CCC2(CC1)OCCO2	-10%	11µM*	-21%[0.074 µM]	-26	8%	25µM*
O=C1NC(=O)N(c2ccc(F)cc2)C(=O)/C1=C/c1ccc(N2CCOCC2)cc1	-4%	4µM*	1%	.	143%	.
CC(C)=CCCC1(C)C=Cc2c(O)c3c(c(CC=C(C)C)c2O1)OC12C(=CC4CC1C(C)(C)OC2(C/C=C(/C)C(=O)O)C4=O)C3=O (centres undefined)	.	-6%	-343%	.	0%	?
O=C1NC(=O)N(c2ccc3c(c2)OCO3)C(=O)/C1=C\c1ccsc1	13%[9.22 µM]	.	19%[10 µM]	.	0%	.
COC1=CC2C3Cc4ccc(OC)c(O)c4[C@]2(CCN3C)CC1=O (some centres undefined)	.	4%	0%	.	1%	-5%
COc1cc(/C=C2/C(=O)NC(=O)N(c3ccccc3)C2=O)ccc1O	-3%	?	.	28	3%	?
CCN1CCN(c2ccc(N)c(C)c2)CC1	-1%	2%	-26%	.	11%	.
COc1cc2c(cc1OC)-c1c(O)c(OC)cc3c1[C@@H](C2)N(C)CC3	.	.	-22%	.	.	.
Cc1ccc(N2C(=O)NC(=O)/C(=C\c3ccc(N4CCOCC4)cc3)C2=O)cc1	-10%	11µM*	.	?	55%	35µM*
O=C1/C(=C\c2cc3c(cc2Br)OCO3)N2CCC1CC2	?	3.2µM*	-50%[10 µM]	?	-5%	?
O=C1C[C@@H]2OCC=C3CN4CC[C@]56c7ccccc7N1[C@H]5[C@@H]2[C@H]3C[C@@H]46	.	.	1%	.	.	.
CC/C=C\C/C=C\C/C=C\C/C=C\C/C=C\CCCC(=O)NCCO	.	0%	-28%	.	2%	-7%
Cc1cc(NC(=O)CCl)nn1C	12%[9.22 µM]	?	27%[10 µM]	.	8%	.
CCN(CC)c1ncnc2c1ncn2[C@@H]1O[C@@H](COP(=O)(O)OP(=O)(O)C(Br)(Br)P(=O)(O)O)[C@H](O)[C@@H]1O	.	.	2%[1.9 µM]	.	.	.
CN(CCc1ccc(Cl)c(Cl)c1)[C@@H]1CCCC[C@@H]1N1CCCC1	.	3.5µM*	-80%	.	-4%	.
CN(C)c1ccc(/C=C2\C(=O)NC(=O)N(CCc3ccc(F)cc3)C2=O)cc1	-7%[9.22 µM]	.	-4%[10 µM]	.	20%	.
Nc1nc(N)c(N=Nc2ccc([As](=O)(O)O)cc2)c(=O)[nH]1	.	2%[13.5 µM]	12%[10 µM]	.	0%[14.2 µM]	-1%
COc1ccc2c(c1)[nH]c1c(C)nccc12	.	5.6µM*	-93%	.	3%	?
Cc1ccc(NC(=[OH+])c2cc3ccccc3cc2O)c(C)c1.Cc1ccc(NC(=[OH+])c2cc3ccccc3cc2O)c(C)c1.[Ni]	.	-20%[13.5 µM]	8%[10 µM]	.	1%[14.2 µM]	1.8µM*
CCc1ccc(-n2c(O)c(/C=N/N3CCCCC3c3cccnc3)c(=O)[nH]c2=O)cc1 (centres undefined)	3%	-14%	-2%[10 µM]	-100*	2%	-16%
COc1ccc(N2CC(C(=O)NCc3ccco3)CC2=O)cc1 (centres undefined)	17%	25µM*	-6%	.	6%	.
CC1CN(c2ccc([N+](=O)[O-])cc2Cl)CCN1 (centres undefined)	-9%	16µM*	-17%	.	0%	.
CN1CCC(O)(c2ccccc2)C(C(=O)c2ccccc2)C1 (centres undefined)	20%	0.14µM*	26%	27	3%	-4%
Cc1c(C(=O)c2ccc3ccccc3c2)c2cccc3c2n1[C@H](CN1CCOCC1)CO3	.	-14%	?	.	4%	4%
CCN(CC)c1ccc(/C=C/[N+](=O)[O-])cc1	-8%	?	-20%	.	151%	.

Assay outcomes deposited in PubChem BioAssay by National Center for Advancing Translational Sciences (NCATS).
